# This is a sample that favours compounds with a hit; in the whole collection about 2.3% have one here.
# DENV2 CPE rescue: inhibitors of DENV2 cytopathic effect, primary screen, cell-based, plate reader, single concentration | DENV2-infected cells, cytopathic effect rescue | CPE inhibition, % at 9.99 µM | actives 1.7% (n = 350,000) | AID 651640, 2012; in the data active = CPE inhibition above about 20%, passing the limit was not always enough; tested in BHK-21 cells;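 note: 0% = median of neutral control wells and 100% = median of positive control wells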
# ERp5 inh: inhibitors of ERp5-driven insulin aggregation, primary screen, biochemical, turbidity, absorbance 650 nm, single point. actives 0.05% (n = 350,000). AID 651711, 2012. 90 min. inhibition, % at 9.99 µM. Protein disulfide-isomerase A6 (Homo sapiens), Q15084;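 active = mean replicate inhibition above about 25%, with every replicate also reaching it, limit read from the data, passing the limit was not always enough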
# Rtt109 HAT inh: inhibitors of C. albicans Rtt109/Vps75 HAT, primary screen, biochemical, ThioGlo CoA-SH fluorescence, plate reader; inhibition, % at 34.9 µM; Histone acetyltransferase RTT109 (Candida albicans (strain SC5314 / ATCC MYA-2876)), …; AID 540336, 2011; actives 0.16% (n = 330,000); purified Rtt109/Vps75, 4 h;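 active = inhibition of at least 50% in every replicate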
# PDI turbidity: inhibitors of human PDI, primary screen, biochemical, turbidity, single point, plate reader; Protein disulfide-isomerase (Homo sapiens), P07237; PDI insulin aggregation turbidity, A650, 90 min; inhibition, % at 10 µM; actives 0.052% (n = 350,000);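 active = mean inhibition across replicates of 30% or more, whatever share of single replicates reach that level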
# SIRT5 block: SIRT5 desuccinylase inhibitors, primary screen, biochemical, fluorescence imaging, single point, set 5. NAD-dependent protein deacylase sirtuin-5, mitochondrial (Homo sapiens), Q9NXA8. Purified SirT5, succinyl-peptide AMC, trypsin-coupled fluorescence. inhibition, % at 15 µM. actives 1.1% (n = 330,000); in the data active = inhibition above about 15%
# Target sequence (Q9NXA8 whole entry, looked up): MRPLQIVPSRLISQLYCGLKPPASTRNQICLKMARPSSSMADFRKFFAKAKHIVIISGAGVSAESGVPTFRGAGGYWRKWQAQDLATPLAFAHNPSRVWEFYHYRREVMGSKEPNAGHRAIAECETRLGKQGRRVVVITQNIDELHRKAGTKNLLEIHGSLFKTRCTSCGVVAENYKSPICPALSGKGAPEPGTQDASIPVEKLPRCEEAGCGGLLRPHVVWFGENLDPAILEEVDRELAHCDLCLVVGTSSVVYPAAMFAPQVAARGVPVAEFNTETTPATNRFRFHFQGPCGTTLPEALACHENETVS
# Active calls of the source: *; · = no result shown; ! = not active in a repeat.
SMILES,DENV2 CPE rescue,ERp5 inh,Rtt109 HAT inh,PDI turbidity,SIRT5 block
CCCNC(=O)N(C)C[C@H]1Oc2cc(C#CC(C)C)ccc2S(=O)(=O)N([C@H](C)CO)C[C@@H]1C,-6,18,·,·,19*
C[C@@H]1CCCCO[C@H](CN(C)C(=O)Nc2ccc(C(F)(F)F)cc2)[C@H](C)CN([C@H](C)CO)C(=O)c2cc(NS(=O)(=O)c3ccc(F)cc3)ccc2O1,71*,-4,·,·,7
Cc1ccc2nc(-c3cccc(Br)c3)c(Cc3cccc(Cl)c3)n2c1,54*,25*,·,·,-1
N#Cc1ccc(C(=O)OCC(=O)N2CCN(C(=O)c3ccco3)CC2)cc1,1,-3,-4,6,23*
COc1ccc2c3c([nH]c2c1)[C@@H](CO)N(C(=O)Nc1ccc(F)cc1)CC31CCN(S(C)(=O)=O)CC1,-2,0,·,·,1
CO[C@@H]1CN(C)C(=O)c2cc(NC(=O)c3ccccc3F)ccc2OC[C@H](C)N(C(C)=O)C[C@H]1C,8,-1,·,·,5
CC=Cc1ccc2n(c1=O)C[C@@H]1[C@@H](CO)[C@H](C(=O)NCCC)[C@H]2N1C(=O)C1CCC1 (mixture of isomers),-10,6,·,·,·
COc1cccc(S(=O)(=O)N[C@H]2CC[C@H](CCNC(=O)Cc3ccncc3)O[C@@H]2CO)c1,-2,10,·,·,16*
C[C@H]1CN([C@@H](C)CO)C(=O)c2cccc(NC(=O)C3CCCCC3)c2O[C@@H]1CN(C)S(C)(=O)=O,-1,1,·,·,3
NC(=S)NN=Cc1ccc(-c2ccc(S(=O)(=O)Nc3ncccn3)cc2)o1,8,4,-2,7,46*
C[C@H](CO)N1C[C@H](C)[C@H](CN(C)C(=O)CC2CC2)Oc2cc(C#CC(C)(C)O)ccc2S1(=O)=O,10,5,·,·,18*
O=C(NCc1ccccc1Cl)c1ccccc1CCc1ccccc1,1,3,3,-6,-1
C[C@H]1CN([C@@H](C)CO)S(=O)(=O)c2ccc(C#CC3CCCC3)cc2O[C@H]1CN(C)C(=O)Cc1ccccc1,-2,0,·,·,17*
O=[N+]([O-])c1ccc(Sc2cccc[n+]2[O-])c2nonc12,-21,0,123*,13,-21
C[C@@H]1CN([C@H](C)CO)S(=O)(=O)c2ccc(C3=CCCCC3)cc2O[C@@H]1CN(C)C(=O)Nc1ccc2c(c1)OCO2,2,3,·,·,15*
CCN(C[C@H]1N[C@@](CC)(C(=O)OC)[C@H]2C(=O)N(C)C(=O)[C@@H]12)S(=O)(=O)c1ccc(C(F)(F)F)cc1,52*,-5,4,15,-5
CN1C(=O)c2cc(NC(=O)c3ccc(F)cc3)ccc2OC[C@H]2O[C@H](CC(=O)N3CCOCC3)CC[C@H]21,2,-1,·,·,4
O=C1O[C@H](c2ccccc2)[C@H](c2ccccc2)N2[C@H]1[C@@H](C(=O)N1CCCCCCC1)[C@]1(C(=O)Nc3ccc(C#CC4=CCCCC4)cc31)[C@H]2c1ccccc1OCCO,6,2,·,·,8
COc1ccccc1/C=C/C(=O)c1ccccc1,-5,-1,5,1,-5
CCCC1CC(CCc2ccccc2)OS(=O)(=O)N1 (stereo not given),40*,0,3,-2,2
C[C@H](CO)N1C[C@H](C)[C@H](CN(C)C(=O)c2ccccc2F)Oc2ncc(C#Cc3ccc(F)cc3)cc2C1=O,-6,8,·,·,-2
C[C@H](CO)N1C[C@H](C)[C@H](CN(C)C(=O)Nc2ccc(F)cc2)Oc2ncc(C3=CCCC3)cc2C1=O,-3,-1,·,·,-8
O=C(Nc1ccc(CSc2ccccc2)cc1)c1ccccc1,6,5,-3,-4,15*
C[C@@H]1CN([C@H](C)CO)C(=O)Cc2cc(NS(=O)(=O)c3cccs3)ccc2O[C@H]1CN(C)Cc1ccc(C(=O)O)cc1,17,-6,·,·,-4
Cc1ccc(-c2ccc3c(c2)O[C@H](CN(C)C(=O)Nc2ccc(F)cc2)[C@H](C)CN([C@@H](C)CO)S3(=O)=O)cc1,-9,-2,·,·,10
SMILES,DENV2 CPE rescue,ERp5 inh,Rtt109 HAT inh,PDI turbidity,SIRT5 block
Cc1ccc(S(=O)(=O)N(C)C[C@@H]2Oc3ccc(NC(=O)c4ccncc4)cc3C(=O)N([C@H](C)CO)C[C@H]2C)cc1,31*,-1,·,·,-4
C[C@H]1CN([C@@H](C)CO)C(=O)CCCn2cc(nn2)CO[C@@H]1CN(C)C(=O)c1ccc(N2CCN(C)CC2)cc1,64*!,-5,·,·,1
CN(C)CC(=O)Nc1ccc2c(c1)[C@@H]1C[C@H](CC(=O)N3CCOCC3)O[C@H](CO)[C@@H]1O2,13,·,·,·,·
C[C@H]1CN([C@@H](C)CO)C(=O)c2cc(NS(=O)(=O)c3cn(C)cn3)ccc2O[C@@H]1CN(C)C(=O)Nc1ccc(C(F)(F)F)cc1,0,-3,·,·,-2
O=C1CN(Cc2ccccc2)C[C@@H]2[C@H](c3ccc(-c4ccccc4)cc3)[C@H](CO)N12,1,2,·,·,22*
C[C@H](O)C#Cc1cnc2c(c1)C(=O)N([C@H](C)CO)C[C@H](C)[C@H](CN(C)C(=O)Cc1ccccn1)O2,2,0,·,·,-1
CCCN(C)C[C@H]1Oc2ncc(-c3cccnc3)cc2C(=O)N([C@H](C)CO)C[C@H]1C,1,-3,·,·,6
O=C(CCS(=O)(=O)Cc1ccccc1F)NCCc1ccc(Cl)cc1,2,0,-2,-5,17*
O=S(=O)(N[C@@H]1CC[C@@H](CCn2cc(-c3cccnc3)nn2)O[C@@H]1CO)c1ccccc1,10,-2,·,·,-1
CC(C)(C)N(Cc1ccccc1)C(=O)COC(=O)C1CCN(c2ccc(C(F)(F)F)cn2)CC1,44*,18,6,5,-14
CN(C)C(=O)c1cccc(-c2ccc([C@H]3[C@@H](CO)N4CCCCN(CCC(F)(F)F)C[C@@H]34)cc2)c1,0,1,·,·,0
Cc1ccc(-c2ccc(CN3C(C)C(=O)N(Cc4cn(Cc5ccco5)nn4)CCS3(=O)=O)cc2)cc1 (stereo not given),6,-3,·,4,6
